Values joined by “and” are separate entries in the source; they are usually repeats but may differ in a detail not shown here. Equal values may be shown once. The panel holds about 83,000 compounds, 20% with a hit somewhere; the sample as a whole holds those more often.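 In brief: 96-well plates, 48 h treatment, single concentration, percent growth endpoint.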 A number with no mark means an inactive call. Active and inactive are the calls of the source. Rule for the calls: active = growth percent below 10; inactive = the rest.
System: MDA-MB-468 breast
Assay: NCI-60 one-dose screen, 48 h (100 = growth as untreated, 0 = no growth, -100 = all killed)
Details: 10 µM unless noted

Question: For `CC(C)(C)CC(C)(C)c1ccc(OCCO)cc1`, which growth is on record?
Answer: The growth was 113%.

Question: Which growth does the source give for `CC(C)(C)[C@H](OCc1cn([C@H]2C[C@@H](O)[C@@H](CO)O2)c(=O)[nH]c1=O)c1ccc(C#Cc2ccccc2)cc1[N+](=O)[O-]` here?
Answer: Its growth is 68.2%.

Question: For `CS(=O)(=O)Nc1ccc(Nc2c3ccccc3nc3cc(N)ccc23)cc1`, which growth is on record?
Answer: Its growth is -52.9% (active).

Question: Which growth does the source give for `Fc1cccc(Oc2ccc(Nc3ncnc4ccc(OCCCN5CCOCC5)cc34)cc2Cl)c1` here?
Answer: The growth was -14.1% (active).

Question: With `CC1=CC(=O)CC(C)(C)[C@@]1(O)/C=C/[C@@H](C)O` as the molecule, how does the growth read?
Answer: The growth was 72.9%.

Question: How did the growth turn out when `ClCc1c(Cl)c(Cl)c(Cl)c(CCl)c1Cl` was run?
Answer: Its growth is -74% (active).

Question: For `Cc1ccccc1SSc1ccccc1C`, which growth is on record?
Answer: Its growth is 68.4%.

Question: Which growth does the source give for `COc1ccc(OC)c2c1[nH]c(=O)c1c3ncccc3cn21` here?
Answer: Its growth is 12.2%.

Question: `C#CC#CC#CC#CC#CC#CC#CC#CCC1OC[C@H](COC(=O)O[C@@H](C(=O)O[C@H]2C[C@@]3(O)[C@@H](OC(=O)c4ccccc4)[C@@H]4[C@]5(OC(C)=O)CO[C@@H]5C[C@H](O)[C@@]4(C)C(=O)[C@H](OC(C)=O)C(=C2C)C3(C)C)[C@@H](NC(=O)c2ccccc2)c2ccccc2)O1` (stereo partly drawn) was tested. Which growth did it give?
Answer: Its growth is 8.69% (active).

Question: How did the growth turn out when `CCCC1CCCCN1C(=O)OCC(C)C` (stereo not drawn) was run?
Answer: Its growth is 97.4%.

Question: How did the growth turn out when `COc1cc(-c2nc(-c3nnc(-c4ccccc4Cl)o3)c3ccccn23)cc(OC)c1OC` was run?
Answer: Its growth is 88.5%.

Question: For `O=C1/C(=C/N2N=C(c3ccc4ccccc4c3)CC2c2ccccc2O)SC(=S)N1c1cccnc1` (stereo not drawn), which growth is on record?
Answer: Its growth is 7.52% (active).

Question: For `CC(=O)CC(c1cccs1)c1c(-c2ccccc2)[nH]c2ccccc12` (stereo not drawn), which growth is on record?
Answer: The growth was 100%.

Question: Which growth does the source give for `CCCCCc1ccc(S(=O)(=O)N(C(C)=O)c2cccc(-c3csc(N(CCN4CCN(C)CC4)C(C)=O)n3)c2)cc1` here?
Answer: The growth was -10.9% (active).

Question: `COC(=O)c1ccc(NC(=O)CCl)cc1` was tested. Which growth did it give?
Answer: The growth was 83.2%.

Question: For `CC1(C)CC(=O)C2=C(C1)OC(C(=O)c1ccccc1)C2c1cccc(Oc2ccccc2)c1` (stereo not drawn), which growth is on record?
Answer: The growth was 33%.

Question: Which growth does the source give for `Cc1ccc(C(=O)CSc2nc3ccccc3c(=O)n2C)cc1` here?
Answer: The growth was 82.6%.

Question: With `O=c1[nH]c(=O)n(Cc2ccc(F)cc2)cc1F` as the molecule, how does the growth read?
Answer: Its growth is 102% [50 µM].

Question: `O=C(/C=C\c1ccc(OCCCCCC[P+](c2ccccc2)(c2ccccc2)c2ccccc2)cc1)c1ccc2c(c1)OCCO2` was tested. Which growth did it give?
Answer: Its growth is -38.6% (active).

Question: For `CCN(CC)CCCCCCNc1cccc2cc(Br)cnc12`, which growth is on record?
Answer: The growth was 77%.

Question: Which growth does the source give for `O=C1/C(=C/c2ccc(-c3ccc(Cl)cc3)o2)SC(=S)N1CCc1ccc(O)cc1` here?
Answer: Its growth is 87%.

Question: For `CCCCCCNC(=O)Oc1ccc(/C(=C(\C)c2ccc(OC)cc2)c2ccc(OCCN3CCCCC3)cc2)cc1`, which growth is on record?
Answer: Its growth is 75.6%.

Question: Which growth does the source give for `CC(C)NCC(O)COc1ccc(CCOCC2CC2)cc1` (stereo not drawn) here?
Answer: The growth was 103%.

Question: How did the growth turn out when `O=C(O)c1cn(C2CC2)c2cc(N3CCN(C(=O)c4cc(-c5ccc(Cl)cc5)nc5ccccc45)CC3)c(F)cc2c1=O` was run?
Answer: Its growth is 99%.

Question: Which growth does the source give for `COc1cc(CNc2ccccc2C(=O)N2CCN(C(=O)c3cc(-c4cc(OC)c(OC)c(OC)c4)n4nc(-c5ccccc5)cc4n3)CC2)cc(OC)c1OC` here?
Answer: Its growth is 23.1%.

Question: For `Cc1ccc([N+](=O)[O-])c(C)n1`, which growth is on record?
Answer: Its growth is 112%.

Question: How did the growth turn out when `C[C@H]1[C@H](C)CC[C@]2(C(=O)OCCOCCOCC[P+](c3ccccc3)(c3ccccc3)c3ccccc3)CC[C@]3(C)C(=CC[C@@H]4[C@@]5(C)CC[C@H](OC(=O)C(Cl)Cl)C(C)(C)[C@@H]5CC[C@]43C)[C@H]12` was run?
Answer: The growth was -21.5% (active).

Question: `COc1cc(/C=C/c2cc(/C=C/c3ccc(O)c(OC)c3)n(C(=O)Nc3ccccc3Cl)n2)ccc1O` was tested. Which growth did it give?
Answer: The growth was -24.2% (active).

Question: With `Nc1ccn(C2OC(CO)C(O)C2O)c(=O)n1` (stereo not drawn) as the molecule, how does the growth read?
Answer: The growth was 76% and 106% and 118%.

Question: For `CC(C)(O)CCl`, which growth is on record?
Answer: Its growth is 103%.

Question: `O=S(=O)(NCCCNc1nccc(-n2ccc3cccnc32)n1)c1ccc(Br)cc1` was tested. Which growth did it give?
Answer: The growth was 90.3%.

Question: How did the growth turn out when `Cc1ccc(-c2csc(N)n2)cc1` was run?
Answer: The growth was 104%.

Question: With `S=C1NC2(c3ccccc3)CCC(=S)N2c2ccccc21` (stereo not drawn) as the molecule, how does the growth read?
Answer: The growth was 112%.

Question: How did the growth turn out when `CCSc1ncnc2c1ncn2C1OC(CO)C(O)C1O` (stereo not drawn) was run?
Answer: The growth was 15.8%.

Question: `Nc1c(C(=O)c2ccc(Cl)cc2)sc(Nc2ccccc2)c1-c1nc2ccccc2s1` was tested. Which growth did it give?
Answer: Its growth is 14.7%.

Question: `Clc1cccc(Cl)c1Nc1ccc2nnc(-c3ccncc3)n2n1` was tested. Which growth did it give?
Answer: Its growth is 104%.

Question: With `CS(=O)(=O)Nc1cc(-c2cc3ncc(C#N)c(Nc4ccc(Oc5ccccc5)c(Cl)c4)c3s2)cnc1Cl` as the molecule, how does the growth read?
Answer: Its growth is 43.3%.

Question: For `COc1cc(O)c2c(c1)/C=C/C[C@H](O)[C@H](O)C(=O)/C=C\C[C@H](C)OC2=O`, which growth is on record?
Answer: The growth was -24.3% (active).
